Where “and” joins values, the source holds several entries; their conditions need not be identical. Identical values can stand only once. Counter-ions that a name gives are not always drawn.
Columns and labels:
Assay in all cases: cell viability relative to vehicle control; higher = less cytotoxic
Conditions in all cases: 10 µM
[1] = system: K562
Procedure, shortened: (§1)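 CRISPR-edited mutant clones and isogenic wild-type clones from four leukaemia lines were screened against Selleck bioactive, kinase and epigenetic probe libraries, with identity-inconsistent compounds excluded. Each compound was acoustically dispensed at a single 10 µM dose into 384-well plates holding 2000 cells in 50 µL medium per well. After 48 h the supernatant was removed and CellTiter-Glo luminescence was read. Viability was expressed as percent of the on-plate vehicle control and analysed in Genedata Screener.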

[2] = system: MARIMO
Procedure, shortened: as §1

[3] = system: MOLM14
Procedure, shortened: as §1

[4] = system: OCI-AML2
Procedure, shortened: as §1

Compound	cell viability ([1]; SRSF2 genotype: SRSF2 P95H/wt)	cell viability ([1]; SRSF2 genotype: SRSF2 wt/wt) [%]	cell viability ([2]; SRSF2 genotype: SRSF2 P95H/wt) [%]	cell viability ([2]; SRSF2 genotype: SRSF2 wt/wt) [%]	cell viability ([3]; SRSF2 genotype: SRSF2 P95H/wt) [%]	cell viability ([3]; SRSF2 genotype: SRSF2 wt/wt) [%]	cell viability ([4]; SRSF2 genotype: P95H/wt) [%]	cell viability ([4]; SRSF2 genotype: wt/wt) [%]
Cc1ccc(C(=O)Nc2cccc(C(F)(F)F)c2)cc1Nc1nc(-c2cccnc2)nc2c1cnn2C	65.9% and 77.9%	64.2	46.1	60.5	91	110	87	82.7
Fc1ccc(CNc2ncnc3ccc(F)cc23)cc1 [Spautin-1]	66.5% and 63.9%	66.7	54.7	41.1	51.3	59.4	35.6	31.5
O=C(O)c1cn(C2CC2)c2cc(Cl)c(F)cc2c1=O [Fluoroquinolonic Acid]	108% and 104%	108	97.5	101	104	110	104	110
CCOC(=O)C1=C(C)NC(C)=C(C(=O)OC)C1c1cccc(Cl)c1Cl (stereo not given) [Felodipine (Plendil)]	72.9% and 78.2%	79.9	79.2	88.8	78.4	86.3	78.9	87.1
Nc1nc(N)c2nc(-c3cccc(O)c3)c(-c3cccc(O)c3)nc2n1	95% and 105%	88.6	111	101	108	107	98.5	91.4
O=C1CC(=O)c2c(Cl)c(Cl)c(Cl)c(Cl)c21	92.3% and 95%	92.2	99.7	96.6	95.3	93.7	99.7	104
NC(=O)/C(=C/n1cnc(-c2cc(C(F)(F)F)cc(C(F)(F)F)c2)n1)c1cncnc1	3.74% and 12.7%	11.3	15.4	17.5	0.67	0.57	1.55	4.56
CCc1cc2c(cc1CC)CC(NC[C@H](O)c1ccc(O)c3[nH]c(=O)ccc13)C2 [Indacaterol Maleate]	68.6% and 83.2%	75.8	73.3	77	62	71.2	52.5	60.1
COc1ccc(CCNCc2ccc(OCc3ccc(Cl)nc3)c(OC)c2)cc1OC	85.6% and 95.4%	89.8	87.4	95.2	91.9	99.9	91.4	83.5
CCS(=O)(=O)CCn1c([N+](=O)[O-])cnc1C [Tinidazole]	96.7% and 92.4%	100	96.6	97.2	95.1	98.2	102	102
